Source: PubChem BioAssay (NCI)
The panel holds about 79,000 compounds, 15% with a hit somewhere; the sample as a whole holds those more often. A number with no mark means an inactive call. Activity calls are given as the source filed them. Rule as the data show it: active = growth inhibition above about 70%; inactive = the rest.

Legend:
[1] = NCI Yeast Anticancer Drug Screen. Data for the rad50 strain (AID 155);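 also: 0% = growth of vehicle-only cultures of the same strain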; conditions: S. cerevisiae rad50 strain growth inhibition, hits give high values
In short: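 Yeast carrying a defined DNA repair defect were exposed to test compounds, and growth was compared with vehicle-treated controls to give percent inhibition.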

[2] = NCI Yeast Anticancer Drug Screen. Data for the mec2-1 strain (AID 157); conditions: S. cerevisiae mec2-1 strain, hits give high values
In short: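 Vehicle-treated cultures served as reference for growth inhibition of compound-exposed mec2-1 yeast.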

[3] = NCI Yeast Anticancer Drug Screen. Data for the sgs1 mgt1 strain (AID 161);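 also: 0% = growth of cultures given vehicle only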; conditions: S. cerevisiae sgs1 mgt1 strain, hits give high values
In short: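 Inhibition of yeast growth, normalised to vehicle-treated controls, is reported for a strain bearing genetic alterations in DNA damage repair.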

[4] = NCI Yeast Anticancer Drug Screen. Data for the cln2 rad14 strain (AID 165);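 also: 0% = growth equal to vehicle treated cultures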; conditions: S. cerevisiae cln2 rad14 strain, hits give high values
In short: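 Each compound was tested on cln2 rad14 yeast. Inhibition of growth was calculated against vehicle-exposed controls.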

[5] = NCI Yeast Anticancer Drug Screen. Data for the bub3 strain (AID 167); conditions: S. cerevisiae bub3 mutant strain, hits give high values
In short: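 Compounds were applied to a genetically altered yeast strain carrying a cell-cycle control defect. Growth inhibition was scored against vehicle-treated controls.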

[6] = NCI Yeast Anticancer Drug Screen. Data for the mlh1 rad18 strain (AID 175); conditions: S. cerevisiae mlh1 rad18 strain growth inhibition, hits give high values
In short: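 Vehicle-treated cultures served as the reference for growth inhibition in a yeast strain carrying DNA damage repair alterations exposed to each compound.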

[7] = at 5.0 µM (retest, dose inferred, filed as 0.5)
[8] = at 50.0 µM (retest, dose inferred, filed as 5.0)

Compound | growth inhibition [1, 7] | growth inhibition [1, 8] | growth inhibition ([1]; at 50.0 µM) | growth inhibition [2, 7] | growth inhibition [2, 8] | growth inhibition ([2]; at 50.0 µM) | growth inhibition [3, 7] | growth inhibition [3, 8] | growth inhibition ([3]; at 50.0 µM) | growth inhibition [4, 7] | growth inhibition [4, 8] | growth inhibition ([4]; at 50.0 µM) | growth inhibition [5, 7] | growth inhibition [5, 8] | growth inhibition ([5]; at 50.0 µM) | growth inhibition [6, 7] | growth inhibition [6, 8] | growth inhibition ([6]; at 50.0 µM)
Cc1c2ccccc2c(CO)c2cc(F)c3ccccc3c12 | 71% (active) | 98% (active) | 71.5% (active) | 95% (active) | 99% (active) | 34% | 97% (active) | 99% (active) | 84.2% (active) | 87% (active) | 98% (active) | 31.9% | 91% (active) | 98% (active) | 85% (active) | 95% (active) | 98% (active) | 92.7% (active)
c1ccc2c(c1)OCC(CN1CCN(CC3COc4ccccc4O3)CC1)O2 (stereo not given) | 41% | 57% | 76.7% (active) | 36% | 51% | 67% | 47% | 55% | 77.7% (active) | 52% | 58% | 84% (active) | 47% | 60% | 67.9% | 47% | 60% | 81.2% (active)
Cc1c[nH]c2nc(C)n(-c3ccccc3)c(=N)c12 | -1% | 2% | 6.1% | 1% | -3% | 16.5% | -3% | 3% | 2.5% | 2% | -8% | 38% | -3% | -3% | -6.85% | -2% | -2% | 8.65%
C=C1C(=O)OC2/C=C(\C(=O)O)CC/C=C(\C)CC(OC(=O)/C=C(\C)CC)C12 (stereo not given) | -1% | 79% (active) | 94% (active) | -5% | 79% (active) | 68.2% | -1% | 79% (active) | 77.1% (active) | -19% | 69% | 69.8% | -7% | 84% (active) | 84.2% (active) | -4% | 93% (active) | 77.1% (active)
Cc1ccc(N=Nc2c(-c3ccccc3)nn(C(=S)S)c2-c2ccccc2)cc1 | 8% | 48% | 49.7% | 9% | 37% | 38.5% | 12% | 72% (active) | 55.8% | 5% | 39% | 16.2% | 36% | 84% (active) | 85.2% (active) | 7% | 34% | 61.8%
COc1cc2c(cc1O)-c1c(cnn1-c1ccc([N+](=O)[O-])cc1)CCC2 | 7% | 56% | 79% (active) | 4% | 27% | 91.9% (active) | 4% | 38% | 85.6% (active) | 3% | 52% | 73% (active) | 0% | 3% | 93.2% (active) | 17% | 71% (active) | 94.8% (active)
Cc1cc2c(cc1C)[n+]([O-])c(-c1c(Cl)cccc1Cl)c(N)[n+]2[O-] | 13% | 88% (active) | 82.5% (active) | 27% | 98% (active) | 45.2% | 40% | 100% (active) | 79.4% (active) | 18% | 77% (active) | 69% | 56% | 99% (active) | 93.5% (active) | 45% | 98% (active) | 93.7% (active)
Cc1c(-c2ccccc2)ccnc1/C=N/NC(=S)NCCc1ccccc1 | 49% | 77% (active) | 76.3% (active) | 52% | 85% (active) | 76.3% (active) | 52% | 83% (active) | 75.5% (active) | 42% | 80% (active) | 70% | 55% | 84% (active) | 77.7% (active) | 49% | 80% (active) | 74% (active)
CCCN(CCC)Cc1cc2c(cc1O)CC[C@@H]1[C@@H]2CC[C@]2(C)C(=O)CC[C@@H]12 | 98% (active) | 87% (active) | 84% (active) | 100% (active) | 89% (active) | 51.8% | 100% (active) | 62% | 80.1% (active) | 52% | 20% | 60.9% | 99% (active) | 89% (active) | 37.5% | 99% (active) | 94% (active) | 65.2%
CC1(CO)CCCC2(C)C1CCC1CC3C=CC12C1C(=O)OC(=O)C31 (stereo not given) | 41% | 79% (active) | 84.1% (active) | 25% | 77% (active) | 61.2% | 12% | 86% (active) | 24.6% | 30% | 82% (active) | 27.8% | 23% | 89% (active) | 62.2% | 36% | 88% (active) | 79.5% (active)
